Assay outcomes (PubChem)
Hits are enriched below; roughly 7.8% of the tested compounds scored in any of these assays.
LASV entry inh: blocks Lassa virus binding to or entry into cells; Lassa virus pseudotype entry inhibition, cell reporter; Potency, µM (titrated, usually from 37.9 µM), without a hit: top-dose activity change, negative = inhibition, most hits filed as inhibitors; 1.2% of 300,000 active; calls by dose curve; tested in HEK293 cells; also: potency is read from the fitted curve at half-maximal effect; nearly all actives have a fitted effect of over 50% in size
VACV mCherry inh: inhibitors of vaccinia virus infection (mCherry reporter signal); Vaccinia virus mCherry reporter infection, fluorescence; Potency, µM (titrated, usually from 36.5 µM), without a hit: top-dose activity change, negative = inhibition, actives largely listed as inhibitors; 0.63% of 310,000 active; AID 720579; calls by dose curve; tested in A549 cells; also: potency is read from the fitted curve at half-maximal effect; nearly all actives have a fitted effect of over 35% in size
Marburg entry inh: inhibitors of Marburg virus binding or cell entry | Potency, µM (series often up to 37.8 µM), for the others: at the top dose activity change, negative = inhibition, most hits filed as inhibitors | Marburg virus pseudotyped entry inhibition, cell reporter | 1.8% of 300,000 active; calls by dose curve; tested in HEK293 cells; also: potency is read from the fitted curve at half-maximal effect
HCMV antiviral: inhibitors of human cytomegalovirus; HFF cells, HCMV-luciferase reporter, 72 h; stronger effect = lower value; activity change, negative = inhibition, % at 57.5 µM; 4.5% of 410,000 active; in the data active = activity change below about -60%; inconclusive = no clear call, values can overlap the other calls; inactive = above about -39%
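Inhibition of viral replication was scored as loss of reporter luminescence in HFFs infected with HCMV-luciferase (MOI 1 PFU/cell) for 72 h; compounds tested at 2 doses, normalized to buffer and Salinomycin controls.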
HCV inh: HCV inhibition; 3.4% of 340,000 active; Potency, µM (highest dose often 41.8 µM), for inactives: at the highest dose activity change, negative = inhibition, hits mostly inhibitors; Huh7.5.1 HCVcc-Cre infection, luciferase reporter, 44 h; active = well fitted inhibition curve with a large enough effect; inconclusive = small, poorly fitted or top-dose-only effect, or another doubt; inactive = no such curve, though single readings can be large or run the other way; also: potency is read from the fitted curve at half-maximal effect
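Cells (1,000/well) were plated 4 h before compound, then infected with HCVcc-Cre virus (~0.5 moi). After 44 h further culture, infection was read as luciferase luminescence following a 15 min substrate incubation at room temperature.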
Vaccinia Venus: vaccinia inhibition (Venus reporter); Vaccinia virus Venus reporter expression, fluorescence; Potency, µM (titrated, usually from 36.5 µM), for the others: top-dose activity change, negative = inhibition, hits mostly inhibitors; 0.46% of 330,000 active; AID 720580; calls by dose curve; tested in A549 cells; also: potency is read from the fitted curve at half-maximal effect; nearly all actives have a fitted effect of over 30% in size
An asterisk follows results filed as active; [ ] = remark or other dose. % is scaled to controls: 0 for no effect and ±100 for the full control effect.

What do the screens show for `C/C(=N\NC(=O)CCCNc1ccc(C)cc1)c1ccccn1`?
LASV entry inh: -20%; VACV mCherry inh: 11µM*; Marburg entry inh: 6.5µM*; HCMV antiviral: -67*; HCV inh: inconclusive; Vaccinia Venus: inconclusive

Results for O=C(Nc1cccnc1)c1ccc(CN2CCc3ccccc3C2)cc1 ?
LASV entry inh: -30%; Marburg entry inh: -6%; HCMV antiviral: -35; HCV inh: 4.5µM*

Results for COc1cc(C2CC(=O)Nc3cc4c(cc32)OCCO4)cc(Br)c1OC (stereo not given) ?
LASV entry inh: inconclusive; VACV mCherry inh: inconclusive; Marburg entry inh: inconclusive; HCMV antiviral: -81*; Vaccinia Venus: -30%[7.34 µM]

What do the screens show for `Cc1c(C(=O)OCC(=O)c2c(N)n(CC(C)C)c(=O)n(C)c2=O)oc2ccccc12`?
LASV entry inh: -23%; VACV mCherry inh: -6%; Marburg entry inh: 10µM*; HCMV antiviral: -64*; HCV inh: inconclusive; Vaccinia Venus: inconclusive

What do the screens show for `COCCNC(=O)c1cc(S(=O)(=O)N2CCC3(CC2)OCCO3)ccc1F`?
VACV mCherry inh: -8%; HCMV antiviral: 3; Vaccinia Venus: -6%

Results for CSc1nc2nccc(-c3ccc(Oc4ccccc4)cc3)n2n1 ?
LASV entry inh: 16µM*; Marburg entry inh: inconclusive; HCMV antiviral: -17; HCV inh: 11µM*; Vaccinia Venus: inconclusive

How did COCCN1CCN(C(=O)C2CCC(=O)N(CCc3ccc(Cl)cc3)C2)CC1 (stereo not given) do in these assays?
LASV entry inh: 7%; VACV mCherry inh: inactive; Marburg entry inh: 4%; HCMV antiviral: -37; Vaccinia Venus: -6%

Results for COc1cccc(CNC(=O)[C@@H]2[C@@H](CO)[C@@H]3Cn4c(ccc(-c5cncnc5)c4=O)[C@H]2N3C(C)=O)c1 ?
HCMV antiviral: -101*

How did COc1ccc(CCNc2cc(C)nc3c(-c4ccc(Cl)cc4)cnn23)cc1OC do in these assays?
LASV entry inh: -4%; VACV mCherry inh: -27%; Marburg entry inh: -11%; HCMV antiviral: 34; HCV inh: inconclusive; Vaccinia Venus: -22%

What do the screens show for `Cc1cc(C)cc(CC(Cc2nc3ccccc3[nH]2)c2nc3ccccc3[nH]2)c1` (stereo not given)?
LASV entry inh: inconclusive; VACV mCherry inh: -14%[1.46 µM]; Marburg entry inh: inconclusive; HCMV antiviral: -101*; HCV inh: 5µM*; Vaccinia Venus: 14µM*

How did O=C(Nc1ccc(N2CCN(C(=O)c3ccco3)CC2)cc1)c1ccc([N+](=O)[O-])cc1Cl do in these assays?
HCMV antiviral: -3; HCV inh: inconclusive

What do the screens show for `C=CCn1c(O)c(N=NC(=S)Nc2cccc(OC)c2)c2ccccc21`?
LASV entry inh: inconclusive; VACV mCherry inh: -20%; Marburg entry inh: inconclusive; HCMV antiviral: -76*; HCV inh: inconclusive; Vaccinia Venus: -14%

What do the screens show for `COc1ccc(-c2cc3nc(C)c(C)c(N4CCN(C(=O)c5ccoc5)CC4)n3n2)cc1`?
VACV mCherry inh: -5%; HCMV antiviral: 24; Vaccinia Venus: -13%

Results for CCOC(=O)C1CCCN(C(=O)c2ccc3c(c2)N(Cc2cccc(Cl)c2)C(=O)c2ccccc2S3(=O)=O)C1 (stereo not given) ?
LASV entry inh: inconclusive; VACV mCherry inh: 2%; HCMV antiviral: -63*; Vaccinia Venus: -3%

How did CCOC(=O)c1cccc(NC(=O)c2sc3nc[nH]c(=O)c3c2C)c1 do in these assays?
LASV entry inh: 18%[46.1 µM]; VACV mCherry inh: -9%; HCMV antiviral: 76; Vaccinia Venus: -12%

How did Cc1cccc(-n2c(/C=C/c3ccc([N+](=O)[O-])o3)nc3ccccc3c2=O)c1 do in these assays?
LASV entry inh: inconclusive; VACV mCherry inh: -7%; Marburg entry inh: inconclusive; HCMV antiviral: -104*; HCV inh: 10µM*; Vaccinia Venus: -10%

What do the screens show for `Cc1cc(NC(=O)CCC(=O)N(Cc2ccccc2)C2(C(=O)NC3CCCCC3)CCCC2)no1`?
LASV entry inh: inconclusive; VACV mCherry inh: inactive; Marburg entry inh: inconclusive; HCMV antiviral: inconclusive; HCV inh: -4%; Vaccinia Venus: -13%

What do the screens show for `CCOc1cc(/C=N/N=C(N)N)ccc1OCc1ccc(Cl)cc1`?
LASV entry inh: inconclusive; VACV mCherry inh: -1%; Marburg entry inh: inconclusive; HCMV antiviral: -24; HCV inh: inconclusive; Vaccinia Venus: -21%

How did COc1ccc(C(=O)N/N=C/C(Br)=C/c2ccccc2)cc1 do in these assays?
LASV entry inh: 6%; VACV mCherry inh: -27%; Marburg entry inh: -2%; HCMV antiviral: -65*; HCV inh: inconclusive; Vaccinia Venus: -13%

What do the screens show for `CC(C)C(=O)N=c1sc2cc(F)cc(F)c2n1C`?
VACV mCherry inh: -8%; HCMV antiviral: inconclusive; HCV inh: 7%; Vaccinia Venus: -16%

Results for CCC(O)CC(C(=O)NNc1ccccc1)C(=O)NNc1ccccc1 (stereo not given) ?
LASV entry inh: inconclusive; VACV mCherry inh: -14%; Marburg entry inh: 2.5µM*; HCMV antiviral: -38; HCV inh: -6%; Vaccinia Venus: -8%

Results for Cc1ccc(N2C(=O)NC(=O)/C(=C/C=C/c3ccco3)C2=O)cc1 ?
LASV entry inh: -27%; VACV mCherry inh: -16%; Marburg entry inh: inconclusive; HCMV antiviral: -98*; HCV inh: inconclusive; Vaccinia Venus: -25%

How did Cc1nn(-c2ccc(C(=O)N3CCN(S(=O)(=O)c4ccccc4C(F)(F)F)CC3)cc2)c(C)c1Cl do in these assays?
HCMV antiviral: -23; HCV inh: 0%

Results for CC(=O)Oc1ccc(C(=O)Nc2ccc(C3(C#N)CCCC3)cc2)cc1 ?
HCMV antiviral: 61; HCV inh: 14µM*

How did CCOc1ccc(/C=N/Nc2cc(N3CCOCC3)ncn2)c(O)c1 do in these assays?
VACV mCherry inh: inconclusive; HCMV antiviral: 24; Vaccinia Venus: inconclusive

How did Cc1ccc(C(=O)CSc2nc3cc(C(=O)NC4CCCC4)ccc3c(=O)n2CC2CCCO2)c(C)c1 (stereo not given) do in these assays?
LASV entry inh: 5%[46.1 µM]; VACV mCherry inh: -8%; HCMV antiviral: 22; Vaccinia Venus: -14%

What do the screens show for `O=C(c1ccco1)N1N=C2CCCCCC2C1(O)C(F)(F)F` (stereo not given)?
LASV entry inh: 8%[46.1 µM]; VACV mCherry inh: -5%; Marburg entry inh: -14%[46.1 µM]; HCMV antiviral: -66*; HCV inh: 24%; Vaccinia Venus: -13%

How did CCOc1ccc(OCC)c(NS(=O)(=O)c2ccc(-c3coc(C)n3)cc2)c1 do in these assays?
LASV entry inh: -3%[46.1 µM]; VACV mCherry inh: inconclusive; HCMV antiviral: inconclusive; Vaccinia Venus: -25%[7.34 µM]

What do the screens show for `Cc1cccc(-n2c(=O)c3c(c4cc(C)ccc4n3C)n(C)c2=O)c1`?
LASV entry inh: -7%[46.1 µM]; VACV mCherry inh: 8%; HCMV antiviral: 25; Vaccinia Venus: 2%

How did Cc1cccc(S(=O)(=O)c2cn(C)c3cc(N4CCN(c5ccc(F)cc5)CC4)c(F)cc3c2=O)c1 do in these assays?
LASV entry inh: 7%[46.1 µM]; VACV mCherry inh: -4%; HCMV antiviral: -34; Vaccinia Venus: -12%
